From PubChem BioAssay AID1259339 (Broad Institute, 2017)
Active and inactive are the calls of the source.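 The calls were made as follows: active = fitted AC50 no higher than ten times the top tested dose (cut at about 90 µM in these data); inconclusive = flat curve with 30 to 70% signal loss, or bad fit; inactive = AC50 beyond ten times the top dose.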

Assay: TruHit bead signal quenchers or artefacts – biochemical, TruHit kit, artefact control, dose response (AID 1259339)
Details: TruHit alphaLISA kit signal interference counterscreen; series mostly up to 80 µM

| Compound | AC50 |
| --- | --- |
| O=C(NC1CC1)c1cc(-c2ccco2)nc2ccccc12 | inactive |
| COc1ccc(-n2c(C)c3c(OC)cccc(=O)c3c2C)cc1 | 22.1 µM (active) |
| Cc1ccc(-c2cc(C(=O)NCc3ccco3)c3ccccc3n2)o1 | 64.5 µM (active) |
| COc1ccc(S(=O)(=O)N2CCN(C(=O)c3cc4c(s3)CCC4)CC2)cc1 | > 160 µM (inactive) |
| CN(C)c1ccc(CN2C[C@H]3CC[C@@H]2CN(C(=O)c2ccncc2)C3)cn1 | inactive |
| O=C(CCN1CCOCC1)c1ccc2c(c1)OCCO2 | inactive |
| CC(C(=O)N1CCCC1)N1CCN(c2ccccc2O)CC1 (configuration not stated) | inactive |
| O=C(Nc1nc(-c2ccco2)c(-c2ccco2)s1)c1ccc(F)cc1F | 4.41 µM (active) |
| N#Cc1c(N)oc(-c2ccco2)c1-c1ccco1 | 29.9 µM (active) |
| COCC(=O)N1CCCC2(CCN(CCN3CCCC3)C2=O)C1 (configuration not stated) | inactive |
| CCc1ccc(Nc2nc(C(=O)NCc3ccc(N(C)C)cc3)nc3ccccc23)cc1 | inactive |
| Cc1ccc(-c2nn(-c3ccccc3)cc2CN(Cc2ccccc2)C(=O)CCC(=O)O)o1 | 53.7 µM (active) |
| NC(=O)C1(N2CCCCC2)CCN(c2ncc(NC(=O)c3ccc(F)cc3)cc2C(=O)O)CC1 | inactive |
| N#CNc1nc(O)cc(=O)[nH]1 | inactive |
| NC(=O)C1(N2CCCCC2)CCN(c2ccc(NC(=O)c3cccc(Cl)c3)cc2C(=O)O)CC1 | inactive |
| CC1(C)Cc2ccccc2-c2nc(-c3ccccc3)oc(=O)c21 | 33.4 µM (active) |
| O=C(Nc1nc(-c2nc3ccccc3s2)cs1)c1ccco1 | inactive |
